Data on 20 compounds can be found in PubChem BioAssay (EPA / NIEHS).

For experiment [1], the target named is rat CYP2C11, Cyp2c11 (gene 29277) (UniProt P08683). The experiment is described as follows: NVS_ADME_rCYP2C11: NovaScreen (NVS) CYP450-related Enzyme Activity (ADME) Assay for rat CYP2C11 (AID 2283118). The method, boiled down:
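Cell-free recombinant rat enzyme with fluorescent substrate; readout 0.33 h after dosing, loss of signal versus acetonitrile control. Initial duplicate single-point at 10 uM; actives rerun in concentration series.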

Experiment [2] deals with rat CYP2D2, Cyp2d26 (gene 25053) (UniProt P10634). Briefly: NVS_ADME_rCYP2D2: NovaScreen (NVS) CYP450-related Enzyme Activity (ADME) Assay for rat CYP2D2 (AID 2283124). In outline: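 Recombinant rat CYP2D2 in a cell-free fluorogenic activity assay, fluorescence read 0.75 h after dosing. Primary screen in duplicate at 10 uM; actives re-run singly in concentration-response to 20 uM, relative to acetonitrile.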

A further experiment has as its system rat CYP3A1, gene 25642. Briefly: NVS_ADME_rCYP3A1: NovaScreen (NVS) CYP450-related Enzyme Activity (ADME) Assay for rat CYP3A1 (AID 2283126). In outline:
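Cell-free recombinant CYP assay with fluorescent substrate, read 0.5 h after dosing. Screened at 10 uM in duplicate, hits at up to 20 uM in concentration-response; loss of signal versus acetonitrile baseline.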

Experiment [3] addresses rat CYP3A2, Cyp3a2 (gene 266682) (UniProt P05183). Briefly: NVS_ADME_rCYP3A2: NovaScreen (NVS) CYP450-related Enzyme Activity (ADME) Assay for rat CYP3A2 (AID 2283128). In outline: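 Cell-free rat CYP3A2 enzyme assay with fluorescent substrate, read 0.5 h after dosing. Primary duplicate screen at 10 uM; actives run in concentration-response up to 20 uM, relative to acetonitrile baseline.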

The target of experiment [4] is human AKT serine/threonine Kinase 1 (AKT1), AKT1 (gene 207) (UniProt P31749). The experiment is described as follows: NVS_ENZ_hAKT1: NovaScreen (NVS) Enzymatic Assay for human AKT serine/threonine Kinase 1 (AKT1) (AID 2283138). The method, boiled down:
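Recombinant AKT1, specific substrate, cell-free; 1 h; fluorescence intensity/electrophoretic mobility shift. Duplicate single-point 25 uM, then singleton CRC max 50 uM. DMSO = negative control/baseline; signal loss = inhibition.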

Experiment [5] concerns the target human Beta-secretase (BACE), BACE1 (gene 23621) (UniProt P56817). Briefly: NVS_ENZ_hBACE: NovaScreen (NVS) Enzymatic Assay for human Beta-secretase (BACE) (AID 2283140).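 Further: hits are inhibitors that reduce fluorescent substrate signal versus DMSO.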 In outline: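 Compounds were first tested in duplicate at 25 uM, then actives in concentration series, against recombinant BACE1 from SF9 cells. Enzyme activity was measured by fluorescence intensity 1 hour after dosing, with DMSO as negative control.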

The target in experiment [6] is human Aurora Kinase A - serine/threonine-protein Kinase 6 (AurA), AURKA (gene 6790) (UniProt O14965). Briefly: NVS_ENZ_hAurA: NovaScreen (NVS) Enzymatic Assay for human Aurora Kinase A - serine/threonine-protein Kinase 6 (AurA) (AID 2283142). In outline:
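Cell-free enzymatic assay with human Aurora A, 1 hour after dosing. Fluorescent substrate turnover detected after electrophoretic mobility shift separation of substrate and product. Screened at 25 uM, actives retested in concentration-response up to 50 uM.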

In experiment [7] the target is rat CYP2A2, Cyp2a2 (gene 24895) (UniProt P15149). Briefly: NVS_ADME_rCYP2A2: NovaScreen (NVS) CYP450-related Enzyme Activity (ADME) Assay for rat CYP2A2 (AID 2283116). The method, boiled down: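 Cell-free recombinant rat CYP2A2 activity with fluorogenic substrate, fluorescence read 0.2 h after dosing. Chemicals screened at 10 uM in duplicate, hits then run in concentration-response up to 20 uM; signal loss versus acetonitrile baseline.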

A further experiment concerns the target CDK2 (gene 1017) (UniProt P24941). The experiment is described as follows: NVS_ENZ_hCDK2: NovaScreen (NVS) Enzymatic Assay for human Cyclin-Cependent Kinase 2 (CDK2) (AID 2283144). The method, boiled down:
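Cell-free recombinant human CDK2 with fluorescent substrate, product separated by electrophoretic mobility shift; 1 hr read. Primary screen at 25 uM in duplicate, actives retested in concentration-response up to 50 uM; loss of signal versus DMSO.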

For experiment [8], the target named is human AMP-activated Protein Kinase, alpha 1 (AMPKa1), PRKAA1 (gene 5562) (UniProt Q13131). The experiment is described as follows: NVS_ENZ_hAMPKa1: NovaScreen (NVS) Enzymatic Assay for human AMP-activated Protein Kinase, alpha 1 (AMPKa1) (AID 2283130). The method, boiled down:
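Recombinant human AMPKα1 activity was measured cell-free by fluorescent substrate conversion with electrophoretic mobility-shift separation, 1 h after dosing. Duplicate single-point screening was at 25 uM; actives (≥30% inhibition) were retested in concentration-response up to 50 uM.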

Experiment [9] has as its target human Caspase 5 (CASP5), CASP5 (gene 838) (UniProt P51878). Briefly: NVS_ENZ_hCASP5: NovaScreen (NVS) Enzymatic Assay for human Caspase 5 (CASP5) (AID 2283137). In outline:
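E. coli-derived enzyme, cell-free, 2 h incubation, fluorescence intensity. 25 uM duplicate single-point; hits → concentration series to 50 uM. DMSO baseline, positive/negative controls on every plate.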

For experiment [10], the target named is human Caspase 4 (CASP4), CASP4 (gene 837) (UniProt P49662). The experiment is described as follows: NVS_ENZ_hCASP4: NovaScreen (NVS) Enzymatic Assay for human Caspase 4 (CASP4) (AID 2283143). In outline:
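The cell-free assay used E. coli-expressed enzyme with a fluorogenic substrate, read 2 h after dosing. Signal loss was scored versus DMSO. Screening was in duplicate at 25 uM, then singleton concentration-response up to 50 uM.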

Experiment [11] concerns the target rat CYP2C12, Cyp2c12 (gene 25011) (UniProt P11510). Briefly: NVS_ADME_rCYP2C12: NovaScreen (NVS) CYP450-related Enzyme Activity (ADME) Assay for rat CYP2C12 (AID 2283119). In outline: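 Cell-free recombinant rat CYP2C12 activity read by fluorescence 0.5 h after dosing; loss of signal versus acetonitrile control. Primary screen in duplicate at 10 uM; actives then run in concentration-response format.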

Experiment [12] has as its target human Acid Phosphatase 1 (ACP1), ACP1 (gene 52) (UniProt P24666). Briefly: NVS_ENZ_hACP1: NovaScreen (NVS) Enzymatic Assay for human Acid Phosphatase 1 (ACP1) (AID 2283136). The method, boiled down: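 Recombinant enzyme expressed in Sf9 cells, tested cell-free; activity read by fluorescence with electrophoretic mobility shift separation of substrate and product, 1.5 h after dosing. Primary screen in duplicate at 25 uM, actives then run in concentration series; loss of signal versus DMSO.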

Experiment [13] deals with rat CYP2C13, Cyp2c13 (gene 171521) (UniProt P20814). Briefly: NVS_ADME_rCYP2C13: NovaScreen (NVS) CYP450-related Enzyme Activity (ADME) Assay for rat CYP2C13 (AID 2283121). In outline:
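Recombinant rat CYP2C13 with fluorogenic substrate, 0.75 h cell-free incubation; primary screen in duplicate at 10 uM, actives followed in concentration series. Fluorescence loss relative to acetonitrile control indicates inhibition.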

The target of experiment [14] is human Acetylcholinesterase (AChE), ACHE (gene 43) (UniProt P22303). Briefly: NVS_ENZ_hAChE: NovaScreen (NVS) Enzymatic Assay for human Acetylcholinesterase (AChE) (AID 2283129). In outline:
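Cell-free colorimetric enzyme-activity assay; compounds read 0.33 hour after dosing, loss of signal vs DMSO baseline. Primary screen in duplicate at 25 uM single concentration, with active compounds retested in concentration series.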

A further experiment concerns the target Caspase-3 (Homo sapiens) (UniProt P42574). The experiment is described as follows: NVS_ENZ_hCASP3: NovaScreen (NVS) Enzymatic Assay for human Caspase 3 (CASP3) (AID 2283139). The method, boiled down:
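Recombinant human caspase-3 from E. coli with a fluorogenic substrate, read by fluorescence 1 h after dosing. Primary screen in duplicate at 25 uM. Actives (for example ≥30% inhibition) rerun as concentration-response up to 50 uM.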

“And” between values parts separate entries of the source, which are not always exact repeats. Equal entries are not always repeated. Inconclusive results are not listed. More than one record can exist for a structure, and the calls need not agree. The source made the active and inactive calls. How the source made its calls: active means hit-call score of the fitted dose curve at least 0.9, where 1 is the maximum; inconclusive means response in the unintended direction; inactive means score below 0.9.

Sequence of human Aurora Kinase A - serine/threonine-protein Kinase 6 (AurA), AURKA (gene 6790) (O14965 whole entry, looked up): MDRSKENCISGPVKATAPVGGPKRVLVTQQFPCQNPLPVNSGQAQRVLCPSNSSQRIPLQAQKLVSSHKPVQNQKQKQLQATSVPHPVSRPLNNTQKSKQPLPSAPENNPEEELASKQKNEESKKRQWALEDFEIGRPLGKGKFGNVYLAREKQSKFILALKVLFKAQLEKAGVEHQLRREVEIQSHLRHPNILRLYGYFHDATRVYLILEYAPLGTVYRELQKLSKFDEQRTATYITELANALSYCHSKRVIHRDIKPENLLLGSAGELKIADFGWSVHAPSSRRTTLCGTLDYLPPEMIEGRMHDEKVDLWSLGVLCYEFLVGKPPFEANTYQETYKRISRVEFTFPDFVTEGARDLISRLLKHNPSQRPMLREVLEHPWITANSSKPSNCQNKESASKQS
Sequence of rat CYP2C11, Cyp2c11 (gene 29277) (P08683 whole entry, looked up): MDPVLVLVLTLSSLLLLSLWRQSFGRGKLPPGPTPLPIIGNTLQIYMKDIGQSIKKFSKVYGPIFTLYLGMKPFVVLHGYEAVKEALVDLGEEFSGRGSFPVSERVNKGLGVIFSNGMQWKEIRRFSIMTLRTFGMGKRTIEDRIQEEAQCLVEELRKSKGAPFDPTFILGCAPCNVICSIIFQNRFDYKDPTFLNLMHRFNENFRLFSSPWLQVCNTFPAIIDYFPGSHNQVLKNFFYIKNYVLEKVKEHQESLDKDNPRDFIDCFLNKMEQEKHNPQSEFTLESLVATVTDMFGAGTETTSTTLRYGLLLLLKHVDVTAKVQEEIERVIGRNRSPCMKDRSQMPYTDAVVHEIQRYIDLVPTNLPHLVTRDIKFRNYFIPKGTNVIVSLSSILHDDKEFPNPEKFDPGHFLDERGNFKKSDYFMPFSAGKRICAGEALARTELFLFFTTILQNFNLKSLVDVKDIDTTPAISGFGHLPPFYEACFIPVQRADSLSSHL
Sequence of human AKT serine/threonine Kinase 1 (AKT1), AKT1 (gene 207) (P31749 whole entry, looked up): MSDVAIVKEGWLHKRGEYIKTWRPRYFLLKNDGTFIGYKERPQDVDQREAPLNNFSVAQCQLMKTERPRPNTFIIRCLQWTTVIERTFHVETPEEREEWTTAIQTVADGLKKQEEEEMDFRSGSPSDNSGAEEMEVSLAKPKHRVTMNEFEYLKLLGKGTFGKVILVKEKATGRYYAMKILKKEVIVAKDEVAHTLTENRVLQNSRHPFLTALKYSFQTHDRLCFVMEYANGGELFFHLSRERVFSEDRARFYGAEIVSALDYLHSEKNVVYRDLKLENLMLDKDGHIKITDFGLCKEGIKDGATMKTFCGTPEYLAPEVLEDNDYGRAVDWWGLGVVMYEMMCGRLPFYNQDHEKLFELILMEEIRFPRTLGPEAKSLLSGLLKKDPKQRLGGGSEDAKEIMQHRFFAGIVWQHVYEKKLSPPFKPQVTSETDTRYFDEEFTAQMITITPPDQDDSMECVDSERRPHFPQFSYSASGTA
Sequence of rat CYP3A2, Cyp3a2 (gene 266682) (P05183 whole entry, looked up): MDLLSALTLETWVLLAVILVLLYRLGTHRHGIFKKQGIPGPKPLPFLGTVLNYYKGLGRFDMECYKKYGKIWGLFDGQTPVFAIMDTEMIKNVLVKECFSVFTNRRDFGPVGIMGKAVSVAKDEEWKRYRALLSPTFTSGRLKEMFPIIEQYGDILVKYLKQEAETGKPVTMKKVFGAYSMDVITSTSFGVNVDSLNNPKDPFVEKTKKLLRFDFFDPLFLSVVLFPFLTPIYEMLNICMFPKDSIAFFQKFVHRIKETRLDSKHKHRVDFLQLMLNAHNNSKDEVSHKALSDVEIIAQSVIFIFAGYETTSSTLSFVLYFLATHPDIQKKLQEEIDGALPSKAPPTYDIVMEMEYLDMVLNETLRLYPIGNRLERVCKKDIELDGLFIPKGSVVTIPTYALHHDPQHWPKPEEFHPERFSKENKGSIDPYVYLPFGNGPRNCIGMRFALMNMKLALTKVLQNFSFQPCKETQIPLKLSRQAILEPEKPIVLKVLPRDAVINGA
Sequence of human Beta-secretase (BACE), BACE1 (gene 23621) (P56817 whole entry, looked up): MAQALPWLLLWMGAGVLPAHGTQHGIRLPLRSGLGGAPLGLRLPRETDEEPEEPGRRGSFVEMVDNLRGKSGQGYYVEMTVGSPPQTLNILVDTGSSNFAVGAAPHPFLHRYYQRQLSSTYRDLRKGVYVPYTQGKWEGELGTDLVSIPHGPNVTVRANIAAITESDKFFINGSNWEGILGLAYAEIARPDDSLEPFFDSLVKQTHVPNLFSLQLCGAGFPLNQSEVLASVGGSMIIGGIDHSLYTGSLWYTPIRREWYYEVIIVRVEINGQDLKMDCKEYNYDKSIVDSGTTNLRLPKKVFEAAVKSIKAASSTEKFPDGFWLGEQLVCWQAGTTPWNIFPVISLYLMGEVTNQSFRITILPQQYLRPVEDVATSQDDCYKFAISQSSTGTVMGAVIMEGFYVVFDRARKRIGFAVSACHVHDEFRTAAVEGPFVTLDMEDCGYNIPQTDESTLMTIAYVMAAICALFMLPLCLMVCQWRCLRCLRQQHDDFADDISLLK
Sequence of rat CYP2D2, Cyp2d26 (gene 25053) (P10634 whole entry, looked up): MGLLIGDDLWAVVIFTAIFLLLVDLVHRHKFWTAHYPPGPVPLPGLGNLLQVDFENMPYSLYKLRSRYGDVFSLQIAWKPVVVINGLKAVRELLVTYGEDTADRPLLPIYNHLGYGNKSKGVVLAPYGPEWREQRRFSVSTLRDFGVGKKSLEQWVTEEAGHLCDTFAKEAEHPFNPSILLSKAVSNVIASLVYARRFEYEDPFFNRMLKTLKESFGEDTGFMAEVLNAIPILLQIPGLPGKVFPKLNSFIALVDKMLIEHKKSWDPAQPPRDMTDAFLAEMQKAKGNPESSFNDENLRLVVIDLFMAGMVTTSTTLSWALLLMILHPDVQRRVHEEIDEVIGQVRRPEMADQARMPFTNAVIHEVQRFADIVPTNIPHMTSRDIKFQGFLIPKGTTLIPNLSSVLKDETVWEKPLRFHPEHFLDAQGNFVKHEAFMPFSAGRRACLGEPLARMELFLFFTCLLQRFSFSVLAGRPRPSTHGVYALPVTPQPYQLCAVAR
Sequence of rat CYP2C12, Cyp2c12 (gene 25011) (P11510 whole entry, looked up): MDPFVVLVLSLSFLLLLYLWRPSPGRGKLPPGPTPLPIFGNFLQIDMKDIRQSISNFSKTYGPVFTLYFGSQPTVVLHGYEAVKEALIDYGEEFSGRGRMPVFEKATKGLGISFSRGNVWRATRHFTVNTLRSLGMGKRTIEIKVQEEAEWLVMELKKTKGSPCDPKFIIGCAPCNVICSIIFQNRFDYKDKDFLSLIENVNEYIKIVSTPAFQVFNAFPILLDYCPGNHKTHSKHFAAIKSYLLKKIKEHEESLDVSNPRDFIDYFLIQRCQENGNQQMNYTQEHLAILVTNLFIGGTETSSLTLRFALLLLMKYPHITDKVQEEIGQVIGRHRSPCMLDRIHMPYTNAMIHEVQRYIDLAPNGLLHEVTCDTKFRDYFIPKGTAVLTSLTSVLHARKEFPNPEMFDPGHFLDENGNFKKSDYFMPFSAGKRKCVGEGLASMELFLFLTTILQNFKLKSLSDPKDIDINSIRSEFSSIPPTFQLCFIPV
Sequence of rat CYP2A2, Cyp2a2 (gene 24895) (P15149 whole entry, looked up): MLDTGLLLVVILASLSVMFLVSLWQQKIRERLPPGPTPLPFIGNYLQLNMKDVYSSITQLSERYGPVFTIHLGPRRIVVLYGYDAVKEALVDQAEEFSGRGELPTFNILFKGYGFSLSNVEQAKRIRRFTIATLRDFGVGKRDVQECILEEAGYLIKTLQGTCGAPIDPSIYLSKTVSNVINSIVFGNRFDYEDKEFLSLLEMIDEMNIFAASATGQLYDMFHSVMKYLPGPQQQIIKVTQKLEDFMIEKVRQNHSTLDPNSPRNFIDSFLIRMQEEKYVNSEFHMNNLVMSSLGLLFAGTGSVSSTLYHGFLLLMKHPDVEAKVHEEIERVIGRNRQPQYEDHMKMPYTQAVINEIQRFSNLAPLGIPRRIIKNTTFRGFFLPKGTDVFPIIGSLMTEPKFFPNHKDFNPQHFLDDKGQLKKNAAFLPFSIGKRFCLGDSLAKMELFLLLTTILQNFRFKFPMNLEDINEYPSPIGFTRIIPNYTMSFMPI
Sequence of rat CYP2C13, Cyp2c13 (gene 171521) (P20814 whole entry, looked up): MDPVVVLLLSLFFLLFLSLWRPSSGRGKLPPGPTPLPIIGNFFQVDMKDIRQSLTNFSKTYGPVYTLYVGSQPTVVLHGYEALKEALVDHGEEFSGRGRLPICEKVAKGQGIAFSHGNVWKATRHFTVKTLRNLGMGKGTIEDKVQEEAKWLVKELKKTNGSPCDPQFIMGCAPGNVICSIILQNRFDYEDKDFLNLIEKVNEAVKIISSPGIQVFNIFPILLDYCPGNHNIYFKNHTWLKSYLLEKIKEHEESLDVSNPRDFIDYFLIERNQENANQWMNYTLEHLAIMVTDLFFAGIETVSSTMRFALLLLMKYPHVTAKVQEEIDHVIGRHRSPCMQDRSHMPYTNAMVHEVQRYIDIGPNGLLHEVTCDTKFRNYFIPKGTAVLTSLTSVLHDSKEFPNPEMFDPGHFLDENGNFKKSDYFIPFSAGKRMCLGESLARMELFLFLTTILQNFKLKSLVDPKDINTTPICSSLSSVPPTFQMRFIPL
Sequence of human Caspase 5 (CASP5), CASP5 (gene 838) (P51878 whole entry, looked up): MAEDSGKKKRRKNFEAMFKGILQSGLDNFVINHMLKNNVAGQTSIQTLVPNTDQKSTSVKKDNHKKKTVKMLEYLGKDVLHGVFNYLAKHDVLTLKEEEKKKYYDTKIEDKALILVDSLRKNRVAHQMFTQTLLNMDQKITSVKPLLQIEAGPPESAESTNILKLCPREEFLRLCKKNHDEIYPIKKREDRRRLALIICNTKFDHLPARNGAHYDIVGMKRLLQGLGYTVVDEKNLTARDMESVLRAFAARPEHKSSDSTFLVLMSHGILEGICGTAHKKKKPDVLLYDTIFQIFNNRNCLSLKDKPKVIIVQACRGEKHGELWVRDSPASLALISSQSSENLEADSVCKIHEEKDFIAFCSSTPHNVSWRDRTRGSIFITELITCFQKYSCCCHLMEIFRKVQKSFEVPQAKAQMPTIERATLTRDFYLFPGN
Sequence of human Acid Phosphatase 1 (ACP1), ACP1 (gene 52) (P24666 whole entry, looked up): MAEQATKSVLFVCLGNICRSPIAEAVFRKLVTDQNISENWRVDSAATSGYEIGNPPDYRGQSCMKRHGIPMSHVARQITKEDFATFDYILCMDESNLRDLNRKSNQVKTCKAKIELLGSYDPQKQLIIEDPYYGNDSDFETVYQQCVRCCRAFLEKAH

One may read the AC50 as the concentration at which the activity in the assay is half-maximal. Consider `Cc1ccc(-c2c(Cl)nc(C#N)n2S(=O)(=O)N(C)C)cc1`, for which the AC50 in experiment [1] is 6130 nM (active); in experiment [2], 4310 nM (active); with rat CYP3A1, gene 25642, 2.88 µM (active); in experiment [3] it was 1100 nM (active); in experiment [6], 23500 nM (active). For the same compound, the outcome in experiment [4] and in experiment [5] was inactive.

As for `CCNc1nc(Cl)nc(NC(C)C)n1`, the call (in experiment [7]; with CDK2 (gene 1017)) was inactive.

As to `COc1nc(C)nc(NC(=O)NS(=O)(=O)c2ccccc2Cl)n1`, the compound was classed as inactive with CDK2 (gene 1017).

Consider `CO/C=C(/C(=O)OC)c1ccccc1Oc1cc(Oc2ccccc2C#N)ncn1`, for which the AC50 is 2810 nM (active) in experiment [1]; 5.8 µM (active) with rat CYP3A1, gene 25642; 6600 nM (active) in experiment [3]; 14700 nM (active) in [4]. The result in experiment [8], in experiment [9], in experiment [4] and in experiment [10] was inactive.

In the case of `CCCCOC(=O)c1ccccc1C(=O)OCCCC`, the compound was called inactive in [7], in [4] and in [5].

For `N#Cc1cc(Br)c(O)c(Br)c1`, the compound was classed as inactive in [4] and in [6].

Consider `COc1nc(NC(C)C)nc(NC(C)C)n1`, for which, in [9], the outcome was inactive.

For the compound `Oc1ccccc1-c1ccccc1`, the outcome in [7], in [4] and in [6] was inactive.

Turning to `C=CCC1=C(C)C(OC(=O)C2C(C=C(C)C)C2(C)C)CC1=O` (stereo not drawn), in experiment [3], the AC50 is 6870 nM (active). For the same compound, in experiment [5], the compound was classed as inactive.

Turning to `CCCCNC(=O)OCC#CI`, the AC50 in experiment [7] was 5.3 µM (active) and 5.4 µM (active); in the experiment with rat CYP3A1, gene 25642 it was 1.46 µM (active) and 4.29 µM (active).

Consider `CCOC(=O)C(Cl)Cc1cc(-n2nc(C)n(C(F)F)c2=O)c(F)cc1Cl` (stereo not drawn), for which the compound was classed as inactive in [2].

As to `COC(=O)N(OC)c1ccccc1COc1ccn(-c2ccc(Cl)cc2)n1`, the AC50 in experiment [1] is 809 nM (active); with rat CYP3A1, gene 25642 it was 1.29 µM (active); in [5], 11600 nM (active).

Take `CCCN(CCC)c1c([N+](=O)[O-])cc(S(N)(=O)=O)cc1[N+](=O)[O-]`: the outcome (in [1]; in experiment [12]; in experiment [4]; in experiment [6]; with CDK2 (gene 1017)) was inactive. The AC50 in [11] was 3080 nM (active); in experiment [2], 1300 nM (active); in the experiment on rat CYP3A1, gene 25642, 1.24 µM (active); in experiment [3], 2670 nM (active).

In the case of `Cc1c(F)c(F)c(COC(=O)C2C(/C=C(\Cl)C(F)(F)F)C2(C)C)c(F)c1F` (stereo not drawn), the outcome in [5] was inactive.

As for `CCOC(=O)CC(SP(=S)(OC)OC)C(=O)OCC` (stereo not drawn), the AC50 is 2.59 µM (active) in [7]; 399 nM (active) in experiment [1]; 6050 nM (active) in experiment [11]; 8120 nM (active) in experiment [13]; 6280 nM (active) in experiment [2]; 1.88 µM (active) in the experiment with rat CYP3A1, gene 25642. The AC50 in [3] was 306 nM (active).

Consider `CCOP(=S)(OCC)SCn1c(=O)oc2cc(Cl)ccc21`, for which the AC50 in experiment [7] is 10 µM (active); in experiment [1] it was 993 nM (active); in experiment [11] it was 2170 nM (active); in experiment [13], 2090 nM (active); in experiment [2] it was 2070 nM (active); in the experiment with rat CYP3A1, gene 25642, 1.16 µM (active). The AC50 is 518 nM (active) in [3] and 14400 nM (active) in [5]. In addition, the compound was classed as inactive in experiment [4].

For the compound `CN(C)C(=S)SSC(=S)N(C)C`, the AC50 in [11] is 1980 nM (active); in experiment [13], 991 nM (active); with rat CYP3A1, gene 25642, 3.2 µM (active); in experiment [3], 2420 nM (active); in [14], 10600 nM (active).

`C#CCOS(=O)OC1CCCCC1Oc1ccc(C(C)(C)C)cc1` (stereo not drawn): the AC50 was 10000 nM (active) in experiment [2] and 14800 nM (active) in experiment [5]. Also, the call with Caspase-3 (Homo sapiens) was inactive.

With `CC(C)Oc1cc(-n2nc(C(C)(C)C)oc2=O)c(Cl)cc1Cl`, the result in experiment [5] and in experiment [10] was inactive.

Consider `Fc1ccc(Oc2ccnc3cc(Cl)cc(Cl)c23)cc1`, for which the AC50 in [1] is 15600 nM (active). Moreover, the call in experiment [6] was inactive.
